Results filed as inconclusive are left out. Where a call stands in place of a potency, no number is given. Active and inactive are the calls of the source. Unless noted, calls come from the whole dose curve; as a rule, active = well fitted curve in the direction sought with a large enough effect in the repeat runs; inconclusive = weak or mixed curves; inactive = no such curve, though single readings can be large; an effect the other way counts as inactive or inconclusive.
Assays:
[1] = qHTS assay for small molecule agonists of the p53 signaling pathway (AID 651631; calls by dose curve; note: nearly all actives have a fitted effect of over 15% in size)
In short: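 Beta-lactamase reporter activity under p53 response elements was quantified in HCT-116 cells by FRET fluorescence, following 16 h incubation with test compounds at 37 °C and 2 h substrate development at room temperature.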

[2] = qHTS assay for small molecules that induce genotoxicity in human embryonic kidney cells expressing luciferase-tagged ATAD5 (AID 651632); note: nearly all actives have a fitted effect of over 15% in size
In short: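 Concentration-response screen for ATAD5 upregulation in HEK293T luciferase reporter cells; 16 hr treatment at 37C, then luminescence after 30 min with Amplite at room temperature.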

[3] = qHTS assay for small molecule agonists of the p53 signaling pathway - cell viability (AID 651633; calls by dose curve;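 note: p53RE-bla HCT reporter cells with a stable beta-lactamase p53 reporter; nearly all actives have a fitted effect of over 30% in size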)
In short: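 p53RE-bla cells, seeded at 4,000 per well and rested 5 h at 37 C/5% CO2, received compounds in DMSO for 16 h at 37 C. CellTiter-Glo was then added, and luminescence was read after 30 min at room temperature to gauge cytotoxicity.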

[4] = qHTS assay for small molecules that induce genotoxicity in human embryonic kidney cells expressing luciferase-tagged ATAD5 - cell viability (AID 651634; calls by dose curve; note: nearly all actives have a fitted effect of over 25% in size)
In short: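 15.5 hr compound or vehicle exposure of HEK293T cells expressing luciferase-tagged ATAD5 at 37C; live-cell protease activity is read by fluorescence after 30 min of CellTiter-Fluor.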

[5] = qHTS assay for small molecule disruptors of the mitochondrial membrane potential - cell viability (AID 720634; calls by dose curve;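 note: human HepG2 liver cancer cells; nearly all actives have a fitted effect of over 20% in size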)
In short: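 In this qHTS format, HepG2 cells plated overnight were pinned with compound, incubated 1 hr, and assayed for ATP luminescence with CellTiter-Glo after m-MPI dye addition.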

[6] = qHTS assay to test for compound auto fluorescence at 590 nm (red) in HepG2 cells (AID 720674)
In short: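 Intrinsic compound fluorescence in the red window (Ex/Em 540/590 nm) is measured in attached HepG2 cells exposed for 1 hr, DMSO vehicle as baseline, benchmarked to Rose Bengal sodium.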

[7] = qHTS assay to test for compound auto fluorescence at 535 nm (green) in HepG2 cells (AID 720675)
[8] = qHTS assay to test for compound auto fluorescence at 460 nm (blue) in HEK293 cells (AID 720678)
In short: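 HEK293 cells (2,000/well, medium with 10% dialyzed FBS) attached 4-5 hr, then exposed to compound overnight at 37C, 5% CO2. Blue fluorescence read at 405/460 nm, with triamterene as reference fluorophore.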

[9] = qHTS assay to test for compound auto fluorescence at 590 nm (red) in HEK293 cells (AID 720679)
In short: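 HEK293 cells (2,000/well, 10% dialyzed FBS) attached 4-5 hr, then dosed with compound or DMSO and incubated overnight at 37C, 5% CO2. Red fluorescence read at 540/590 nm, Rose Bengal sodium as reference fluorophore.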

[10] = qHTS assay to test for compound auto fluorescence at 535 nm (green) in HEK293 cells (AID 720680)
[11] = qHTS assay to test for compound auto fluorescence at 460 nm (blue) in HEK293 cell free culture (AID 720681)
In short: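 Test compounds were pinned into cell-free culture medium (DMEM with 10% FBS) and fluorescence was read directly at Ex/Em 405/460 nm. Signals were expressed as fluorescence equivalents of triamterene, with DMSO vehicle as control.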

[12] = qHTS assay to test for compound auto fluorescence at 535 nm (green) in HEK293 cell free culture (AID 720682)
In short: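 Each library compound, or DMSO control, is added by pintool to medium alone, comprising DMEM and 10% FBS. Emission at 535 nm following 485 nm excitation is quantified against fluorescein.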

[13] = qHTS assay to test for compound auto fluorescence at 590 nm (red) in HEK293 cell free culture (AID 720683)
In short: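 Tox21 10K library compounds were pinned into cell-free DMEM with 10% FBS and fluorescence was read at excitation 540 nm. Activity is expressed as Rose Bengal sodium equivalency.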

[14] = qHTS assay to test for compound auto fluorescence at 590 nm (red) in HepG2 cell free culture (AID 720684)
In short: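 Readout: intrinsic compound fluorescence at 590 nm emission after 540 nm excitation, scaled to Rose Bengal sodium. Matrix was cell-free MEM with 10% FBS; DMSO vehicle wells served as control.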

[15] = qHTS assay to test for compound auto fluorescence at 460 nm (blue) in HepG2 cell free culture (AID 720685)
In short: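 Cell-free plates of MEM plus 10% FBS received 23 nL compound or DMSO vehicle; blue-channel (405/460 nm) intensity scored against triamterene as reference fluorophore.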

[16] = qHTS assay to test for compound auto fluorescence at 535 nm (green) in HepG2 cell free culture (AID 720686)
[17] = qHTS assay to test for compound auto fluorescence at 460 nm (blue) in HepG2 cells (AID 720687)
In short: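 Cells (2,000/well in MEM with 10% FBS) attached overnight at 37 C, then were exposed to compound or DMSO for 1 hr at 37 C, 5% CO2. Fluorescence read at Ex/Em 405/460 nm, expressed as triamterene-equivalent signal.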

[18] = qHTS assay for small molecule disruptors of the mitochondrial membrane potential (AID 720635); note: potency is the fitted concentration of half-maximal effect
In short: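 HepG2 cells (2,000/well) attached overnight at 37C, then took compound for 1 hr at 37C, 5% CO2. Mito-MPS dye was added for 30 min; fluorescence was read at 490/535 nm (monomers) and 540/590 nm (aggregates).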

[19] = target: Glucocorticoid receptor (Homo sapiens) (UniProt P04150); test: qHTS assay to identify small molecule agonists of the glucocorticoid receptor (GR) signaling pathway (AID 720691; active = well fitted activation curve with a large enough effect in the signal ratio in the repeat runs, not every such curve was filed as active; the % refers to the signal ratio); details: GR-bla HeLa, beta-lactamase reporter ratio, 18 h; activation: at 62.4 µM (top of the series)
Chain of Glucocorticoid receptor (Homo sapiens) (P04150 whole entry, looked up): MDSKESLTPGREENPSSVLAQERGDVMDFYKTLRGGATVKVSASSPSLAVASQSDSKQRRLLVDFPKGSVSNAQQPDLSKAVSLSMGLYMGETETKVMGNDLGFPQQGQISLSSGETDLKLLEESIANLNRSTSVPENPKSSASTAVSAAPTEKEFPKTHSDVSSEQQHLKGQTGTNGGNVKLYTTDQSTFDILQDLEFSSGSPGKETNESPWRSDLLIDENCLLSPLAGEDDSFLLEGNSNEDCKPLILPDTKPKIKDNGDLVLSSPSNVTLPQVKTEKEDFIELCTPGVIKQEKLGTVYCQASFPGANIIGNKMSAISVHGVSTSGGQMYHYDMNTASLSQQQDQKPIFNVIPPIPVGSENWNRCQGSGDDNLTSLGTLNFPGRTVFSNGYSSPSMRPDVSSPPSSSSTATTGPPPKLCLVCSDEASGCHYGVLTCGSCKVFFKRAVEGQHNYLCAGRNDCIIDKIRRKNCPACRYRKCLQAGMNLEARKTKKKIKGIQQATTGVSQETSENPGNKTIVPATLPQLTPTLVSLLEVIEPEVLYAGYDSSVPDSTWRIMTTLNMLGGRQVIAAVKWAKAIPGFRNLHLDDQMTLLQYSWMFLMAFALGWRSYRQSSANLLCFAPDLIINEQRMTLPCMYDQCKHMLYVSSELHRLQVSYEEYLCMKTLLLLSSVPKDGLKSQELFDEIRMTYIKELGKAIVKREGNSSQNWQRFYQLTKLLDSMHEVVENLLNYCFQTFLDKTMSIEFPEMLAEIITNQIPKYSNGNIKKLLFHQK
In short: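 Measures GR pathway activation through a GRE-beta-lactamase reporter stably integrated in HeLa cells, with 18 h compound treatment at 37 C and fluorescence detection using a FRET substrate.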

[20] = target: Glucocorticoid receptor (Homo sapiens) (UniProt P04150); test: qHTS assay to identify small molecule antagonists of the glucocorticoid receptor (GR) signaling pathway (AID 720692; active = well fitted inhibition curve with a large enough effect in the signal ratio in the repeat runs, not every such curve was filed as active; the % refers to the signal ratio)
In short: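 Tox21 10K library screened in concentration-response for blockade of dexamethasone (5 nM final)-induced GRE-bla reporter activity in HeLa cells; 18 h treatment, fluorescence read.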

SMILES	Potency [1]	Potency [2]	Potency [3]	Potency [4]	Potency [5]	Potency [6]	Potency [7]	Potency [8]	Potency [9]	Potency [10]	Potency [11]	Potency [12]	Potency [13]	Potency [14]	outcome [15]	Potency [16]	outcome [17]	Potency [18]	Potency [19]	Potency [20]
CC(C)Cc1ccc([C@@H](C)C(=O)NS(C)(=O)=O)cc1	inactive	inactive	inactive	inactive	inactive	inactive	inactive	inactive	inactive	inactive	inactive	inactive	inactive	inactive	inactive	inactive	inactive	–	–	–
OC(CN1CCCCC1)c1cc(-c2ccccc2)on1 (stereo not drawn)	inactive	inactive	inactive	inactive	inactive	inactive	inactive	–	inactive	inactive	inactive	inactive	inactive	inactive	inactive	inactive	inactive	inactive	inactive	–
C/C=C(/CC[C@@H](C)[C@H]1CC[C@H]2C3=CC[C@H]4[C@H](C)[C@@H](O)CC[C@]4(C)[C@H]3CC[C@]12C)C(C)C	inactive	inactive	inactive	inactive	inactive	inactive	inactive	inactive	inactive	inactive	inactive	inactive	inactive	inactive	inactive	inactive	inactive	–	–	–
CCC(=O)OCC(=O)[C@@]1(OC(=O)CC)[C@H](C)C[C@H]2[C@@H]3CCC4=CC(=O)C=C[C@]4(C)[C@@]3(F)[C@@H](O)C[C@@]21C	inactive	inactive	inactive	inactive	inactive	–	inactive	inactive	inactive	inactive	inactive	inactive	inactive	inactive	inactive	inactive	inactive	29.8 µM (active)	–	–
CCC(C)(C)OC(=O)N[C@@H](Cc1c[nH]c2ccccc12)C(=O)N[C@@H](CCSC)C(=O)N[C@@H](CC(=O)O)C(=O)N[C@@H](Cc1ccccc1)C(N)=O	inactive	inactive	inactive	inactive	inactive	inactive	–	inactive	inactive	inactive	inactive	inactive	–	inactive	inactive	inactive	–	inactive	inactive	inactive
CC(C)[C@@H]1CC[C@@H](C)C[C@H]1OC(=O)c1ccccc1O	inactive	inactive	inactive	inactive	inactive	inactive	inactive	inactive	inactive	inactive	inactive	inactive	inactive	inactive	inactive	inactive	inactive	–	–	–
COc1ccc(CCNC[C@H](O)c2ccc(O)cc2)cc1OC	inactive	inactive	inactive	inactive	inactive	inactive	inactive	inactive	inactive	inactive	inactive	inactive	inactive	inactive	inactive	inactive	inactive	–	inactive	–
CCCCCCCCCCCCCCCCCC(=O)[O][Al]	inactive	inactive	inactive	inactive	inactive	inactive	inactive	inactive	inactive	inactive	inactive	inactive	inactive	inactive	inactive	inactive	inactive	–	inactive	–
O=C1NC(=O)[C@H]2[C@@H]1[C@@H]1C=C[C@H]2C1	inactive	inactive	inactive	inactive	inactive	inactive	inactive	inactive	inactive	inactive	inactive	inactive	inactive	inactive	inactive	inactive	inactive	–	inactive	inactive

Reference: PubChem BioAssay (Tox21)
